# Giardia killer: Giardia lamblia killing; activity change, % at 7.66 µM, hits read low; 0.15% of 340,000 active; AID 540267; Giardia lamblia trophozoite viability; in the data active = activity change below about -80%; inconclusive = between about -30% and that limit;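 also: parasites exposed to compound for two days anaerobically before the ATP read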
#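 Anaerobic 48 hrs incubation at 37 deg C of 100 trophozoites/well with test compounds; ATPLite 1-Step luminescence, 15-30 min RT, reports cellular ATP as viability.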
# uPA generation: inhibitors of cell surface uPA generation; cell surface uPA generation assay, qHTS; Potency, µM (highest dose often 38.3 µM), hits mostly inhibitors; 0.31% of 330,000 active; AID 540303; active = well fitted inhibition curve with a large enough effect; inconclusive = small, poorly fitted or top-dose-only effect; inactive = no such curve, though single readings can be large or run the other way; tested in mouse RAW 264.7 cells; also: nearly all actives have a fitted effect of over 55% in size
# ClpP mod: qHTS Assay for Activators of ClpP; AID 651965, 2013; ATP-dependent Clp protease proteolytic subunit (Bacillus subtilis (strain 168)), P80244; Potency, µM (top dose mostly 57.5 µM); 1.9% of 340,000 active; purified B. subtilis ClpP, FRET peptide cleavage, 20 min; active = well fitted falling curve with a large enough effect; inconclusive = small, poorly fitted or top-dose-only effect; inactive = no such curve, though single readings can be large or run the other way; also: the source files actives as falling curves though it sought activators and does not explain the sign; nearly all actives have a fitted effect of over 65% in size
# Target sequence (P80244 whole entry, looked up): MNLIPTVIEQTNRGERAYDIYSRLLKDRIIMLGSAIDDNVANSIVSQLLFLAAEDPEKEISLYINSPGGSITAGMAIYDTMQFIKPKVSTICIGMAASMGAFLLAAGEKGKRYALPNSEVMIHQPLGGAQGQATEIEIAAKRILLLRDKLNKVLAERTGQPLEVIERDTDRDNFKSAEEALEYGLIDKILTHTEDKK
#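 FRET quenching reversal measured ClpP activation: 10 microg/mL B. subtilis ClpP at pH 8 with the FRET-FV decapeptide, read at 430 nm after 320 nm excitation. The 20-min minus 0-min signal was scaled between DMSO/no-enzyme wells and ADEP (5.8 microM final).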
# B2AR arrestin: agonists driving beta-arrestin recruitment to human beta2-adrenergic receptor | 0.02% of 330,000 active | beta-arrestin recruitment to beta2AR, cell-based reporter | Potency, µM (doses to about 46.1 µM), most hits filed as activators; also: nearly all actives have a fitted effect of over 65% in size
# Target sequence (P07550 whole entry, looked up): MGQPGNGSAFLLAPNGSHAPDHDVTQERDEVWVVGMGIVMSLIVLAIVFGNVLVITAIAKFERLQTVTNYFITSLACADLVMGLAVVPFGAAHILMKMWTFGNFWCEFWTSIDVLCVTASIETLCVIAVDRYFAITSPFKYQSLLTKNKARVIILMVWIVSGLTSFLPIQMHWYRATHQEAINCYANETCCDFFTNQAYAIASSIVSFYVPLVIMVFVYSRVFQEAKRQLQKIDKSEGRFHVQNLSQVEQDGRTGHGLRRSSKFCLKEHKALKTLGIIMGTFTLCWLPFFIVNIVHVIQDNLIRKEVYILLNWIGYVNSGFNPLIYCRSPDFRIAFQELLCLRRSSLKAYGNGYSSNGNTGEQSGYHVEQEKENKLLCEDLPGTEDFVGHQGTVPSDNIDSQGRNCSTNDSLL
# p53 reactivation: mutant p53 re-activation in reporter cells; H1299 p53-A138V BP100-luciferase reporter, luminescence, 24 h; Potency, µM (series often up to 92.2 µM), usual class: activators; 0.063% of 320,000 active; AID 504706; also: nearly all actives have a fitted effect of over 45% in size
#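 H1299 (p53-null), stable ts p53-A138V + BP100-Luc; 1000 cells/well, Opti-MEM/10% FBS; cpd 4 pt, 1:5; 24 h, 37 deg C, 5% CO2; detection reagent 10 min RT; luminescence.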
# Mito fusion act: blocks mitochondrial division or promotes mitochondrial fusion; S. cerevisiae fusion-defective mutant growth rescue, CellTiterGlo 48 h; Potency, µM (titrated, usually from 46.1 µM), most hits filed as activators; 0.23% of 320,000 active; also: nearly all actives have a fitted effect of over 45% in size
#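 S. cerevisiae fusion-defective temperature-sensitive mutants (e.g. fzo1-1, mgm1-5) grown 48 h at 37C in YPEG (ethanol/glycerol non-fermentable) medium with 23 nl compound per well; growth rescue read as CellTiterGlo luminescence.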
# Hits are given with their value; 0 = inactive; ? = inconclusive; - = no result shown. An excerpt weighted towards active compounds, which were near 2.1% of everything screened. Unless noted, calls follow the shape of the dose curve; as a rule, active = well fitted curve in the direction sought with a large enough effect; inconclusive = small, poorly fitted or top-dose-only effect, or another doubt; inactive = no such curve, though single readings can be large; an effect the other way counts as inactive or inconclusive.
SMILES,Giardia killer,uPA generation,ClpP mod,B2AR arrestin,p53 reactivation,Mito fusion act
CN(CC(=O)Nc1ccc(F)cc1F)S(=O)(=O)c1ccc(C(=O)N2CCOCC2)s1,-,-,0,-,-,-
CC(=O)c1ccc(N2CCN(C(=O)c3cc(S(=O)(=O)N4CCCCCC4)cn3C)CC2)cc1,-,-,0,-,-,-
Cc1c([N+](=O)[O-])cnc(Sc2ccccc2)c1[N+](=O)[O-],0,8.9µM,0,-,-,-
O=C(CCC(=O)N1CCN(C2CCCCC2)CC1)Nc1nnc(C(F)(F)F)s1,0,0,12.6µM,0,0,0
CN(C)c1ccc(-c2nnc(-c3cccs3)o2)cc1,0,0,0,0,?,0
Cc1cccc(N=c2oc3cc(O)ccc3cc2C(N)=O)c1,0,0,28µM,0,?,0
Cc1cccc(/C=N/n2c(-c3cc(-c4ccccc4)n[nH]3)n[nH]c2=S)c1,0,0,25µM,0,0,0
Cn1c2ccccc2c2c(C(=O)NCCCN3CCCC3=O)cn(C3CCCCC3)c(=O)c21,0,0,14µM,0,0,0
O=C(c1ccc(Br)c(S(=O)(=O)N2CCCCC2)c1)N1CCCCC1,0,0,22.4µM,0,0,0
CC1CCc2cc(F)cc3c2N1C(=O)C(C(=O)Nc1cnccn1)C3=O (centres undefined),?,-,0,-,-,-
COCCNC(=O)Cc1c(C)c2c(cc(C)c3c(C(C)(C)C)coc32)oc1=O,0,0,14µM,0,0,?
COc1cc(OC)c2c(-c3cccc(-c4ccc(OC)c(F)c4)c3)cc(=O)oc2c1,0,?,?,0,?,-
O=c1[nH]c2ccccc2nc1NCCN1CCOCC1,0,0,32µM,0,0,0
COc1cc2nc(N3CCCN(C)CC3)nc(NC3CCN(Cc4ccccc4)CC3)c2cc1OC,-,-,0,-,-,0
CN(C)c1nc(=NCc2ccco2)ss1,?,0,0,2.24µM,0,0
CN(Cc1ccccc1)C(=O)C1CCN(S(=O)(=O)Cc2ccccc2)CC1,-,-,0,-,-,-
Cc1nnnn1/C(=C\c1ccccc1)C(=O)OCC(=O)Nc1ccc(Cl)cc1F,0,?,0,?,0,0
COc1ccccc1CCNC(=O)C(=O)NCC(c1ccco1)S(=O)(=O)c1ccc(F)cc1 (centres undefined),-,-,0,-,-,-
O=C(Nc1ccc(CN2CCOCC2)cc1)c1ccc(-c2cc(Cl)ccc2Cl)o1,0,0,?,0,0,10µM
COc1ccc(NC(=O)c2ccc3[nH]c(C)cc(=O)c3c2)cc1,-,-,0,-,-,-
CCOc1ccccc1NS(=O)(=O)c1ccc2c(c1)CC(C)N2C(=O)C1CC1 (centres undefined),-,-,0,-,-,-
O=c1nc2ccccc2c2n1CC(CN1CCN(c3ccc(F)cc3)CC1)N2 (centres undefined),0,0,0,0,0,0
O=C(O)/C=C/c1ccc([N+](=O)[O-])o1,0,0,-,0,0,0
CC1(C(=O)NCc2cccs2)Cc2c(-c3ccc4c(c3)OCO4)ccnc2O1 (centres undefined),-,-,0,-,-,-
CC(C)C(=O)Nc1cccc(C(=O)Nc2nnc(CC(C)(C)C)s2)c1,-,-,0,-,-,-
SMILES,Giardia killer,uPA generation,ClpP mod,B2AR arrestin,p53 reactivation,Mito fusion act
C=C1CN(C(C(=O)OC)C(C)C)S(=O)(=O)c2ccc(F)cc21 (centres undefined),0,-,-,-,-,-
COc1ccc2c3n([n+]([O-])c2c1)CCN=C3c1cc(Cl)c(N)c(Cl)c1,-92.7,0,0,0,0,0
COc1cc2c(cc1OC)C(c1cc(-c3cc(Cl)ccc3Cl)oc1C)=NCC2,-,-,0,-,-,-
CC(Sc1nc(-c2ccccc2)c(-c2ccccc2)[nH]1)C(=O)NCC1CCCO1 (centres undefined),-,-,28.2µM,-,-,-
Cc1cc(C2=NNC(=NC3CC3)SC2)c(C)n1-c1ccccc1F,?,1.58µM,0,0,0,0
CC(=O)OCC1OC(Sc2cccc3cccnc23)C(OC(C)=O)C(OC(C)=O)C1OC(C)=O (centres undefined),0,0,16µM,0,0,0
COc1cc2cc(C(=O)O)n(C)c2c(OC)c1OC,0,0,12.6µM,0,0,0
COc1cccc(-c2nc(CC(=O)O)cs2)c1OC,0,0,12.6µM,0,0,0
N#Cc1c(N)n(CCNC(=O)c2ccc(Cl)cc2)c2nc3ccccc3nc12,0,0,3.2µM,0,0,0
C[N+](C)(C)CCC(=O)N1C/C(=C/c2ccccc2)C(=O)/C(=C\c2ccccc2)C1,0,0,0,-,-,-
Cc1noc(C)c1CSCC(=O)Nc1cc(Cl)ccc1N1CCCCC1,0,0,25µM,0,0,?
CCc1sc(C(=O)Nc2cc(Cl)ccc2N2CCCCC2)cc1C,0,0,22µM,0,0,0
CCOC(=O)c1cc(C)[nH]c(=O)c1C#N,0,0,0,0,0,0
COc1ccc(C)cc1NS(=O)(=O)c1cnc(N)nc1,-,-,0,-,-,-
Cc1cccc(C)c1Nc1nnc(SCC(=O)c2ccc(Br)s2)s1,0,0,0,0,0,18µM
COC(=O)c1cc2oc3ccccc3c2n1CC(=O)Nc1ccc(C)cc1Cl,-,-,0,-,-,-
CCOC(=O)N1CCN(c2nc3ccccc3nc2C(C#N)S(=O)(=O)c2ccc(C)cc2)CC1 (centres undefined),0,0,31.6µM,0,0,0
O=C(Nc1ccc(-c2nc3cccnc3s2)cc1)C1CCCO1 (centres undefined),?,2.51µM,0,0,-,0
CCS(=O)(=O)N1CCc2cc(C(=O)Nc3cc(C(F)(F)F)ccc3Cl)ccc21,-,-,0,-,-,-
O=C(CCCn1c(=O)c2cccn2c2ccccc21)Nc1cccc(Cl)c1,-,-,0,-,-,-
CC(C)C(=O)Nc1nc(-c2ccc(S(=O)(=O)N3CCOCC3)cc2)cs1,0,0,32µM,0,0,0
O=C(COc1ccc(Br)cc1CO)Nc1ccccc1F,0,0,10µM,0,0,0
COc1ccc(-c2oc3ccc(-c4cc(OC)c(OC)c(OC)c4)cc3c2-c2ccc(OC)nc2)cc1,0,0,0,0,0,0
CSc1sc(C(=O)N2CCc3ccccc32)cc1S(=O)(=O)C(C)C,0,0,31.6µM,0,0,0
O=C1S/C(=C\c2ccc(O)c([N+](=O)[O-])c2)C(=O)N1Cc1cccc([N+](=O)[O-])c1,-82,0,-,0,0,0
CCn1c(=O)c2cc(C(=O)NCCCOC)sc2c2ccccc21,0,5.6µM,0,0,0,0
NC(=O)COC(=O)c1ccccc1Nc1ccc(SC(F)F)cc1,0,0,0,0,0,?
Cc1cc(-c2ccccc2)[nH]c(=O)c1S(=O)(=O)c1ccccc1,0,0,14µM,0,0,0
